Experimental data reported in PubChem BioAssay.
Active and inactive are the calls of the source.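 The calls were made as follows, unless noted: active = inhibition at or above 50% at 10 µM; inactive = inhibition below 50%.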

Legend:
[1] = inhibitors of TNFa-induced NFkB p65 translocation, primary screen, imaging, HUVEC, MLSMR starter and 10KST1 sets (AID 438;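 active = inhibition above 20% together with a positive visual image hit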;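 also: compound added about 3h40 before a 20 min TNFalpha stimulation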;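 as to inhibition: signal is the nuclear over cytoplasmic p65 intensity ratio per well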); settings: HUVEC TNFa-induced p65 nuclear translocation; cell count: measured here: nuclei count (cytotoxicity indicator), at 2.08 µM; inhibition: at 2 µM, stronger effect = higher value, 0% TNFa-plus-vehicle, 100% no-TNFa wells
[2] = inhibitors of mutant huntingtin aggregation, primary screen, imaging, exon1htt(103Q)mCFP cells, high-content imaging (AID 483;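 active = visual image review flags a hit and inhibition of aggregation exceeds 20%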;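 also: compound exposure lasted 3 days before fixation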;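 as to nuclei count: percent of the per-plate median nuclei count of sample wells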); settings: exon1htt(103Q)mCFP cell line, aggregate imaging, at 2 µM; inhibition of aggregation: stronger effect = higher value; nuclei count: measured here: cell count, toxicity
[3] = inhibitors of E-selectin induction by TNFa, primary screen, imaging, HUVEC, immunofluorescence, MLSMR starter and 10KST1 sets (AID 487;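 active = visually confirmed hit in the image check and inhibition above 20%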;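 as to inhibition: signal is fraction of cell area covered by stained E-selectin grains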;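 as to nuclei count: 100% = median nuclei count of all wells on the same plate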); settings: HUVEC TNFalpha-induced E-selectin immunofluorescence imaging, at 2 µM; inhibition: stronger effect = higher value; nuclei count: measured here: cell number, toxicity
[4] = target: Voltage-gated potassium channel subunit beta-2 (Rattus norvegicus) (UniProt P62483); test: KvBeta enzyme negative modulators, primary screen, biochemical, NADPH fluorescence (AID 622;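 active = fluorescence slope higher than the sample average by over 3 SD, cut at about -0.22 in these data, passing the limit was not always enough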;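 also: slope of raw intensity against log time taken from 70 to 1610 s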); settings: recombinant KvBeta, 4-cyanobenzaldehyde reduction, at 10 µM, stronger effect = higher value
Chain of Voltage-gated potassium channel subunit beta-2 (Rattus norvegicus) (P62483 whole entry, looked up): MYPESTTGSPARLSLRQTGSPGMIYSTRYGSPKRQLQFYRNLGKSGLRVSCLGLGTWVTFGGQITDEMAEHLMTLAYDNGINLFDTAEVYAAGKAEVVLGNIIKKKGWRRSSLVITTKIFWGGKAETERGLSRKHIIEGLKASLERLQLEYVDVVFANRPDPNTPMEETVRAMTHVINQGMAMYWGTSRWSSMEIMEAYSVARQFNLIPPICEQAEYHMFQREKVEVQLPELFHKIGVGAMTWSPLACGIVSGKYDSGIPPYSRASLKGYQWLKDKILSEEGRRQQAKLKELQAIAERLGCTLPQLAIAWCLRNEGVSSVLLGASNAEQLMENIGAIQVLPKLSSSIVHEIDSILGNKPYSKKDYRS

[5] = target: Voltage-gated potassium channel subunit beta-2 (Rattus norvegicus) (UniProt P62483); test: KvBeta positive modulators, primary screen, biochemical, NADPH fluorescence (AID 623;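 active = NADPH fluorescence slope more negative than the mean of all samples by about 3 SD, 99.7% confidence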;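 also: fluorescence intensity change per second fitted from 20 to 320 s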); settings: Recombinant KvBeta, NADPH fluorescence decrease slope, 10 min; at 10 µM; stronger effect = lower value
[6] = target: Alpha-2C adrenergic receptor (Homo sapiens) (UniProt P18825); test: modulators of alpha2C/GIRK thallium flux, primary screen, cell-based, HEK293 alpha2C/GIRK1/2 (AID 624;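 active = fluorescence slope after compound addition differing from the mean of all screened samples at 99.7% confidence, in either direction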;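 also: slope of fluorescence ratio to pre-addition baseline per second over 15 to 24 s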); settings: thallium flux BTC fluorescence, at 10 µM, actives lie on both sides
Chain of Alpha-2C adrenergic receptor (Homo sapiens) (P18825 whole entry, looked up): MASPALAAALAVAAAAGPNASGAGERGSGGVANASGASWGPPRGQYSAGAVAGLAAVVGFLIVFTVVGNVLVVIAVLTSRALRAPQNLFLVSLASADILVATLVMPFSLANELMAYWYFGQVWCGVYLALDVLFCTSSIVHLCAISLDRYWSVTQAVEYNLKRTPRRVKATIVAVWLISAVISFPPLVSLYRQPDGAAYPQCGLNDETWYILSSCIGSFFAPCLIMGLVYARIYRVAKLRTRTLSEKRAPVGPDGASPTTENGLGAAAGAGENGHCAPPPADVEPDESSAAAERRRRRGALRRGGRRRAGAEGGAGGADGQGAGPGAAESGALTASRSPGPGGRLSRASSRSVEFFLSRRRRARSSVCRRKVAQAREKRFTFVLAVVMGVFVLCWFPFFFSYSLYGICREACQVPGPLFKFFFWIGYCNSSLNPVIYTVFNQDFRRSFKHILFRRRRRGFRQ

[7] = inhibitors of Sendai virus-induced IRF3 signaling, primary screen, TLR/RLR signaling modifier project, cell-based, Sendai virus stimulus, luciferase, 10K MLSCN set (AID 602276); settings: HEK293 RL24 IRF3 luciferase reporter, at 10 µM, stronger effect = higher value;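 also: firefly luciferase from ISG56 promoter only with Renilla not read in this screen; 0% = Sendai virus plus DMSO and 100% = medium plus DMSO without virus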
[8] = inhibitors of poly I:C-induced TLR3 signaling, primary screen, cell-based, poly I:C stimulus, luciferase, 10K MLSCN set (AID 602277;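 active = inhibition of the reporter signal at or above 50%; inactive = inhibition below 50%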); settings: HEK293-TLR3 RL24 IRF3 luciferase reporter, at 10 µM, stronger effect = higher value

| Structure (SMILES) | cell count [1] | inhibition [1] | inhibition of aggregation [2] | nuclei count [2] [%] | inhibition [3] | nuclei count [3] [%] | fluorescence slope [4] | NADPH fluorescence slope [5] | slope [6] | inhibition [7] | inhibition [8] |
| --- | --- | --- | --- | --- | --- | --- | --- | --- | --- | --- | --- |
| O=C(CN(c1ccc(F)cc1)S(=O)(=O)c1ccc2c(c1)OCCO2)Nc1ccc2c(c1)OCO2 | 795 | -6.1% (inactive) | -28.9% (inactive) | 105 | -49.1% (inactive) | 114 | -0.485 (inactive) | -3.3e-05 (inactive) | 0.00328 (inactive) | 16.4% (inactive) | 16.1% (inactive) |
| O=C(Cn1cnc2c(nnn2-c2ccc(F)cc2)c1=O)N1CCCc2ccccc21 | 654 | 0.4% (inactive) | -21.9% (inactive) | 130 | 1.5% (inactive) | 102 | -0.523 (inactive) | -1.6e-06 (inactive) | 0.00588 (inactive) | 14% (inactive) | 12.1% (inactive) |
| CCCCc1nccn1CCn1ccnc1CCCC | 514 | -5% (inactive) | 53.1% (active) | 75 | -75% (inactive) | 108 | -0.489 (inactive) | 1.9e-05 (inactive) | 0.00472 (inactive) | 26.7% (inactive) | 25.7% (inactive) |
| C=CCn1c(SCC(=O)c2ccc(OC)cc2)nnc1C(C)NC(=O)c1cccs1 (stereo not drawn) | 661 | -0.6% (inactive) | 1.5% (inactive) | 127 | -44.6% (inactive) | 132 | -0.349 (inactive) | -4e-06 (inactive) | 0.00302 (inactive) | 10.6% (inactive) | 12.5% (inactive) |
| COC(=O)c1ccccc1OCC(=O)NC1CCCCC1 | 400 | 2.8% (inactive) | -13.9% (inactive) | 110 | -140% (inactive) | 112 | -0.511 (inactive) | -1.1e-05 (inactive) | 0.00395 (inactive) | -18.9% (inactive) | -61.5% (inactive) |
| O=C(CN1CCN(Cc2ccc3c(c2)OCO3)CC1)Nc1ccc2c(c1)OCCO2 | 248 | -3% (inactive) | 2.7% (inactive) | 75.7 | -19.1% (inactive) | 85.5 | -0.583 (inactive) | -4.2e-05 (inactive) | 0.00576 (inactive) | 0.946% (inactive) | 17.2% (inactive) |
| CCOc1ccc(CNc2ccc3c(c2)ncn3C)cc1 | 174 | -3% (inactive) | -8.8% (inactive) | 72.5 | 4.7% (inactive) | 90.2 | -0.435 (inactive) | -1.3e-05 (inactive) | 0.00471 (inactive) | -27.2% (inactive) | -76.3% (inactive) |
| CCc1nnc(SCC(=O)NC2CCCCC2)nc1CC | 774 | -14.3% (inactive) | 11.4% (inactive) | 105 | -62.4% (inactive) | 103 | -0.536 (inactive) | 2e-06 (inactive) | 0.00672 (inactive) | -5.14% (inactive) | 5.98% (inactive) |
| Cc1c(C#N)sc2nc(-c3ccccc3)nc(N3CCCC3)c12 | 388 | -8.7% (inactive) | -28.2% (inactive) | 99.9 | -50% (inactive) | 130 | -0.236 (inactive) | -1.1e-05 (inactive) | 0.011 (active) | 16.9% (inactive) | 26% (inactive) |
| Nc1cc(CN2C(=O)c3ccccc3C2=O)cc(Cl)c1O | 451 | -1.8% (inactive) | 14.9% (inactive) | 100 | -74.6% (inactive) | 159 | -0.401 (inactive) | -5.2e-05 (inactive) | 0.00582 (inactive) | 12.8% (inactive) | 36.4% (inactive) |
| COc1ccc(OC)c(C(=O)c2coc3ccc(O)c(CN4CCOCC4)c23)c1 | 282 | 2.9% (inactive) | -12.4% (inactive) | 120 | -28.2% (inactive) | 109 | -0.561 (inactive) | -9.1e-06 (inactive) | 0.00423 (inactive) | 6.31% (inactive) | 23% (inactive) |
| CCCSc1nnc(N2C(=O)CC(c3ccsc3)C3=C2CCCC3=O)s1 (stereo not drawn) | 640 | -5.3% (inactive) | 24.3% (inactive) | 90.4 | -39.5% (inactive) | 102 | -0.558 (inactive) | -3.6e-05 (inactive) | 0.00697 (inactive) | 5.11% (inactive) | 26.4% (inactive) |
| CC(C)=CC(=O)N1CCCc2ccccc21 | 308 | -2.8% (inactive) | -5.5% (inactive) | 84.6 | 3.3% (inactive) | 96.7 | -0.606 (inactive) | -2.8e-05 (inactive) | 0.00337 (inactive) | 16.7% (inactive) | 17% (inactive) |
| COc1cccc(NC(=O)N2CCCC2C(=O)NC(C)C)c1 (stereo not drawn) | 436 | 1.5% (inactive) | -4.5% (inactive) | 121 | -49.5% (inactive) | 114 | -0.601 (inactive) | -2.2e-05 (inactive) | 0.00309 (inactive) | 10.9% (inactive) | 13.7% (inactive) |
| COc1ccc(-c2nnc(SCCC(=O)O)n2-c2ccccc2)cc1 | 348 | 2.5% (inactive) | -19.5% (inactive) | 107 | -10.9% (inactive) | 124 | -0.644 (inactive) | 1.6e-05 (inactive) | 0.00524 (inactive) | 12.1% (inactive) | 16.4% (inactive) |
| COCC(=O)Nc1c(C(=O)Nc2ccccc2OC)oc2ccccc12 | 602 | -5.9% (inactive) | 11.9% (inactive) | 99.1 | 2.5% (inactive) | 60.9 | -0.318 (inactive) | 1.2e-05 (inactive) | 0.00625 (inactive) | -4.76% (inactive) | 11.5% (inactive) |
| O=C(O)c1ccc2c(c1)N(Cc1ccccc1F)C(=O)c1ccccc1S2=O (stereo not drawn) | 585 | -1.2% (inactive) | 17.9% (inactive) | 64.2 | -49.8% (inactive) | 107 | -0.537 (inactive) | -5.5e-07 (inactive) | 0.0062 (inactive) | 11.3% (inactive) | 7.14% (inactive) |
| C=CCSc1nc2sc(C)c(C)c2c(=O)[nH]1 | 589 | 1.4% (inactive) | 10.2% (inactive) | 111 | 3.2% (inactive) | 107 | -0.563 (inactive) | -9.3e-06 (inactive) | 0.00785 (inactive) | -11.3% (inactive) | -3.55% (inactive) |
| CCOC(=O)c1ccc(NC(=O)CSCc2ccco2)cc1 | 680 | -1.5% (inactive) | -9.1% (inactive) | 108 | -4.5% (inactive) | 97.2 | -0.471 (inactive) | -2.1e-06 (inactive) | 0.0058 (inactive) | 1.64% (inactive) | -14.9% (inactive) |
| COc1c(Br)cc2c(C)c(C(=O)O)oc2c1Br | 472 | 3.5% (inactive) | -9.2% (inactive) | 95.6 | -26.9% (inactive) | 112 | -0.443 (inactive) | -0.000118 (inactive) | 0.00602 (inactive) | 9.89% (inactive) | 18.8% (inactive) |
| Cc1ccn2cc(CCNC(=O)CC(C)(C)C)nc2c1 | 316 | 6.4% (inactive) | -9.1% (inactive) | 95.6 | -3.4% (inactive) | 104 | -0.307 (inactive) | -5.9e-05 (inactive) | 0.00588 (inactive) | 3.87% (inactive) | 5.08% (inactive) |
| CCOc1ccc(NC(=O)c2ccc3c(c2)N(Cc2ccc(F)cc2)C(=O)CS3=O)cc1 (stereo not drawn) | 659 | 0% (inactive) | -4.8% (inactive) | 105 | -25.6% (inactive) | 113 | -0.551 (inactive) | -2.5e-05 (inactive) | 0.00664 (inactive) | 5.6% (inactive) | -7.02% (inactive) |
| Cc1ccccc1NC(=O)Cc1nnc(SCC(=O)N2CCN(c3ccccc3)CC2)n1C | 483 | -5.3% (inactive) | 2.3% (inactive) | 99.9 | 8.9% (inactive) | 131 | -0.402 (inactive) | -5.5e-05 (inactive) | 0.00281 (inactive) | 11.9% (inactive) | 29.5% (inactive) |
| Nn1c(SCC(=O)NC2CCCCC2)nnc1C1CC1 | 433 | -28.7% (inactive) | 7.4% (inactive) | 95.6 | -36.9% (inactive) | 117 | -0.466 (inactive) | 4.6e-05 (inactive) | 0.00622 (inactive) | 4.49% (inactive) | 16.1% (inactive) |
| CCOC(=O)c1sc(=NC(=O)c2ccc(OC)c(OC)c2)n(C)c1C | 642 | 10.1% (inactive) | 3.7% (inactive) | 93.8 | 47.2% (inactive) | 75.6 | -0.583 (inactive) | -2.7e-05 (inactive) | 0.00657 (inactive) | -16.4% (inactive) | -82.7% (inactive) |
| Cc1ccc(-c2nnn(CC(=O)N(Cc3ccco3)C(C(=O)NC(C)(C)C)c3cccs3)n2)o1 (stereo not drawn) | 643 | 3.5% (inactive) | 4.8% (inactive) | 85.8 | -43.9% (inactive) | 117 | -0.595 (inactive) | -7.2e-05 (inactive) | 0.00341 (inactive) | 9.52% (inactive) | 12.3% (inactive) |
| COC(=O)Nc1ccc(NC(C)=O)cc1 | 398 | -4.4% (inactive) | 20.9% (inactive) | 82.1 | 6.8% (inactive) | 94.6 | -0.493 (inactive) | 6e-05 (inactive) | 0.00538 (inactive) | -9.94% (inactive) | -5.16% (inactive) |
| CCc1c(C)c2ccc(OCC(=O)OC)cc2oc1=O | 342 | 2.2% (inactive) | 9.8% (inactive) | 78.5 | 32.2% (inactive) | 97.7 | -0.165 (inactive) | -1.1e-05 (inactive) | 0.00537 (inactive) | 12.5% (inactive) | 18.6% (inactive) |
